# Assay results taken from the supplement of paper PMC7724964.
# ± gives the standard deviation of the averaged measurements.
# T1: ARFGEF2 639-829 Sec7 (domain begin residue: 639, domain end residue: 829), Q9Y6D5
# T1 chain: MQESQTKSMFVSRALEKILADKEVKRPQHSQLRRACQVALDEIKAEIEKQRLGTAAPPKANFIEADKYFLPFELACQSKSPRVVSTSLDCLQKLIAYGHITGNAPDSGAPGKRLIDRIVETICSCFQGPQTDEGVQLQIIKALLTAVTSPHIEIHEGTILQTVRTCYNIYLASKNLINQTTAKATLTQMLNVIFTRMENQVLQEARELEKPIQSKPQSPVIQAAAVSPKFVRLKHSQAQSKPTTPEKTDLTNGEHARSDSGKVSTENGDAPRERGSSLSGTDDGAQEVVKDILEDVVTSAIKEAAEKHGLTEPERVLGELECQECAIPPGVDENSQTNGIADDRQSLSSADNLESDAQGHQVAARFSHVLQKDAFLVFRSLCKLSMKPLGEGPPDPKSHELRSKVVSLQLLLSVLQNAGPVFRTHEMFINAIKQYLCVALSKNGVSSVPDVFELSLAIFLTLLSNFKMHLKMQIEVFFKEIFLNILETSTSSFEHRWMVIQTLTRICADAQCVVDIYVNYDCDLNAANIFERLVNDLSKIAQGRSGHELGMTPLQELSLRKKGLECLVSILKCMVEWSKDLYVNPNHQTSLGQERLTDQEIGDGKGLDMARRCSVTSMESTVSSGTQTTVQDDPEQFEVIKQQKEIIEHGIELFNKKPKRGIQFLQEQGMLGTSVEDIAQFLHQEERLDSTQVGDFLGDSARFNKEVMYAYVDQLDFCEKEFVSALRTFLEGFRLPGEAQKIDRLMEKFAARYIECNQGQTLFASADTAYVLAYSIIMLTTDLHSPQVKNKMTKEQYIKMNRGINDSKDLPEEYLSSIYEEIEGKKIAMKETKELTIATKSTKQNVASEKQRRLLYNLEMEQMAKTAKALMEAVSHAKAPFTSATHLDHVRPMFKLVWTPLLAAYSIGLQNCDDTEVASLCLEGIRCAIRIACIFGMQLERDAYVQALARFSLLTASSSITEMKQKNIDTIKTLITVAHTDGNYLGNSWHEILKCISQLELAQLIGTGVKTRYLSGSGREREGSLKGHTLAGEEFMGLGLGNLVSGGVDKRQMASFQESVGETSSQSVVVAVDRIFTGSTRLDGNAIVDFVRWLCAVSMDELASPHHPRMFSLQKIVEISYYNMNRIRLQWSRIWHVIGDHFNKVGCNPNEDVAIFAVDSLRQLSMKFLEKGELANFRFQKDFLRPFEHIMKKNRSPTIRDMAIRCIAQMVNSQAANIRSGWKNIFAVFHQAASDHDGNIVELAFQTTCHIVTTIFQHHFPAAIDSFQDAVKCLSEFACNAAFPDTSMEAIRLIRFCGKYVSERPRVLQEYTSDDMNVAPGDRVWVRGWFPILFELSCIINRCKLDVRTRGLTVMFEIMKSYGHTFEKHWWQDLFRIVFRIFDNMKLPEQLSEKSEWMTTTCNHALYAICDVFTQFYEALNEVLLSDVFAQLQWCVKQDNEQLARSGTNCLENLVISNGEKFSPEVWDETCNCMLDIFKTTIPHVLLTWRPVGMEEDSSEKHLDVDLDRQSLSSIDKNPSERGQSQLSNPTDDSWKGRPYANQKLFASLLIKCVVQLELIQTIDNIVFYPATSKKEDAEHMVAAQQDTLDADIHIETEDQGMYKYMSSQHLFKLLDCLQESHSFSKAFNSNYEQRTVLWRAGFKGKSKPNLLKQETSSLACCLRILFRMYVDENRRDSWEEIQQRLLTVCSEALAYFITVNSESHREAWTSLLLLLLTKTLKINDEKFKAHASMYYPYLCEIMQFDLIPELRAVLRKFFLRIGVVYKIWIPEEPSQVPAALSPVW
# T2: ARID4A 568-634 Tudor-knot (domain begin residue: 568, domain end residue: 634), P29374
# T2 chain: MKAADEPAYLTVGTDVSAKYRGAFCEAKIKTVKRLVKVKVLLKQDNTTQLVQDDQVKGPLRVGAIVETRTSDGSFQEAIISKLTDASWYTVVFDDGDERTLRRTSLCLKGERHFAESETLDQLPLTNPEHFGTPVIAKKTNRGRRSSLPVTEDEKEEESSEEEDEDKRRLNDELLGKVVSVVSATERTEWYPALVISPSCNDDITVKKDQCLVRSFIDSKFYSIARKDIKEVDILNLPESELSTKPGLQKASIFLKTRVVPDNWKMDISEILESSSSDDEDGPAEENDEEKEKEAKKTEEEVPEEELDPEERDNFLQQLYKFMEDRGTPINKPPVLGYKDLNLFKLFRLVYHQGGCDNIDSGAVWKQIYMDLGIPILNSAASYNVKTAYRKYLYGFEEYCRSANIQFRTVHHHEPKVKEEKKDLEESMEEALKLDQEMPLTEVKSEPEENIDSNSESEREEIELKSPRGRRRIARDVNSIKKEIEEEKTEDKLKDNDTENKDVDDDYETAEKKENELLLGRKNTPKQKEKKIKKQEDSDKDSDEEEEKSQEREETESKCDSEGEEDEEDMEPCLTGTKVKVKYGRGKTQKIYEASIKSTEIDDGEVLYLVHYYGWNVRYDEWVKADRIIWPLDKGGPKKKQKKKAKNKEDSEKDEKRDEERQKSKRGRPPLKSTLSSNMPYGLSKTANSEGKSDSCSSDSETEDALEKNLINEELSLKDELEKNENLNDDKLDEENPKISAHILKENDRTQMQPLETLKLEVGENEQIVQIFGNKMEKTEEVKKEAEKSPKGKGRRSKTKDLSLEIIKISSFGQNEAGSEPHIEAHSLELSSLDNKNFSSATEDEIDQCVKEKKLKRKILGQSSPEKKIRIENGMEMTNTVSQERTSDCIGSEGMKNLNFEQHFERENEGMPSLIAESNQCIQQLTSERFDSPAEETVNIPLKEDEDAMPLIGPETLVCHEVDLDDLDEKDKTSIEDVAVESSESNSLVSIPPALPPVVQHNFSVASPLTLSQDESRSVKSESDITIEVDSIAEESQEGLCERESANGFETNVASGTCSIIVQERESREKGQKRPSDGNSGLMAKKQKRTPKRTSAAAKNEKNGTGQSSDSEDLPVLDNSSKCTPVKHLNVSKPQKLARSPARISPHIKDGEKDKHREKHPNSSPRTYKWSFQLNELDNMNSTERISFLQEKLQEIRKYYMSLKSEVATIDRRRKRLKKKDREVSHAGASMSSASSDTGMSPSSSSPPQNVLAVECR
# T3: TDRD1 261-449 TUDOR (domain begin residue: 261, domain end residue: 449), Q9BXT4
# T3 chain: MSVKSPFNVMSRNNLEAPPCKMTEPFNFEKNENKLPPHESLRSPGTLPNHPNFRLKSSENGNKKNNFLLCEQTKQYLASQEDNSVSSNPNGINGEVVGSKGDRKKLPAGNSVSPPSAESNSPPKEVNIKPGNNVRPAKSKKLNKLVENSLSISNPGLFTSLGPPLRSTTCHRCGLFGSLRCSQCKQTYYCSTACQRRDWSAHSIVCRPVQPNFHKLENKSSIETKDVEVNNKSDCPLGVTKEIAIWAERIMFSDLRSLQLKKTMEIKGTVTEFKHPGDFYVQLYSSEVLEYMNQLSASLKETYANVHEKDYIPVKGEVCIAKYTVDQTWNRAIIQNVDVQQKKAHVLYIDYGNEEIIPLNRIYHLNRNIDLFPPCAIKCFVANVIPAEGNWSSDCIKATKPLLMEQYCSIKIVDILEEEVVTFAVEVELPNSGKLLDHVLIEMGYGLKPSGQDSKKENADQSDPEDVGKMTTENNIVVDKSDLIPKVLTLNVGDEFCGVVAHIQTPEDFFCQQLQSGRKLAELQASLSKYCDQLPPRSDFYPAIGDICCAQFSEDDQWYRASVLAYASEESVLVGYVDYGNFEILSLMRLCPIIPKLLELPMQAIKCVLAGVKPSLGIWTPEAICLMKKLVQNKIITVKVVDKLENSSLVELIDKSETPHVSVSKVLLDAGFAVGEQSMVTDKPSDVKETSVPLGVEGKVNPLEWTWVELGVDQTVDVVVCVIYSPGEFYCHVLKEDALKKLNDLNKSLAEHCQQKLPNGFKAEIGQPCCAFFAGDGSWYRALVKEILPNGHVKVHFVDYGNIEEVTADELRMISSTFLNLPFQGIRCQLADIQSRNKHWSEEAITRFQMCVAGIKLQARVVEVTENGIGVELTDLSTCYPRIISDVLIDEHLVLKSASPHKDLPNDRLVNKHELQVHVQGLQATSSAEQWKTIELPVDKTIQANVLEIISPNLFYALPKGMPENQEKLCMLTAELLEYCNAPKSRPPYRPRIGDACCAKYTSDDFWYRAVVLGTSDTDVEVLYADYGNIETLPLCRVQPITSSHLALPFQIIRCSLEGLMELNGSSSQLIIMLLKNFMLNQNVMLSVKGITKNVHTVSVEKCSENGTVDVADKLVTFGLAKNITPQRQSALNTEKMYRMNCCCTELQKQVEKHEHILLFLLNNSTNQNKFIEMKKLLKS
# T4: TDRKH 290-430 TUDOR+SNase (domain begin residue: 290, domain end residue: 430), Q9Y2W6
# T4 chain: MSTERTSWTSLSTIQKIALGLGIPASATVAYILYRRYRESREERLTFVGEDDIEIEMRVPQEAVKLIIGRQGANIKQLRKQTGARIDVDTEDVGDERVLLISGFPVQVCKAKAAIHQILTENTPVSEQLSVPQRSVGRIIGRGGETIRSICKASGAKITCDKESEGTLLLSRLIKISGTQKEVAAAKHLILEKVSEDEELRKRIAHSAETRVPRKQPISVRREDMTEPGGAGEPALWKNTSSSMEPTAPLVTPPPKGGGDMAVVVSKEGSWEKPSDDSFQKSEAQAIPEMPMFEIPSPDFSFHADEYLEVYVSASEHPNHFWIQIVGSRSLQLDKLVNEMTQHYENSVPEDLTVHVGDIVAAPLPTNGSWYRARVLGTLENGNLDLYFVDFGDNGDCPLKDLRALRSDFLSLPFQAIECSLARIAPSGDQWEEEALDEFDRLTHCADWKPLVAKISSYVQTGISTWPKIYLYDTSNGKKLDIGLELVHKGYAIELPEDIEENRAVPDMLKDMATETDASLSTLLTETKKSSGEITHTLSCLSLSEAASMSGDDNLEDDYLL
# T5: ALDOA 1-364 Glycolytic (domain begin residue: 1, domain end residue: 364), P04075
# T5 chain: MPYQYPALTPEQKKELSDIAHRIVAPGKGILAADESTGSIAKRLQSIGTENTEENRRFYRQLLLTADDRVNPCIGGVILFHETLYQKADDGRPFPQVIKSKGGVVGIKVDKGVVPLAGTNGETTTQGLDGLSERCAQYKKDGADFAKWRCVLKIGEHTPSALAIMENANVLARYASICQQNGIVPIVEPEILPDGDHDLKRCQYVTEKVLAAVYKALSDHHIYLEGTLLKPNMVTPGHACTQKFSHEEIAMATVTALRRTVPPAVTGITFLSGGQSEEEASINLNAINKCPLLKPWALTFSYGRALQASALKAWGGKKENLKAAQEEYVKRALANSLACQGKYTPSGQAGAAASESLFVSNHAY
# B1: unnamed (peptide)
# chain: QITMQQYVELWHAAKS
# B2: unnamed (peptide)
# chain: GLDLDYWTMPGLETLL
# B3: unnamed (peptide)
# chain: STDIWDMWREWNEIDM
# B4: unnamed (peptide)
# chain: NWDMWMEEQYDPSVML
# B5: unnamed (peptide)
# chain: LTREHVQWDGVMHWIM
# B6: unnamed (peptide)
# chain: WVQDTWGEGWSYTVQE
# B7: unnamed (peptide)
# chain: VQWQERYTDYTFENVT
# B8: unnamed (peptide)
# chain: HFIELMYDAPEMHMPW
# B9: unnamed (peptide)
# chain: DIYWGYHMTDFISQET
# B10: unnamed (peptide)
# chain: WTYESGEWNWYTEEKT
# B11: unnamed (peptide)
# chain: MPDGLPEWWQGRHDWW
# Tests used:
# Test in all cases: phage ELISA signal ratio (GST-PRM binding over GST background); higher = stronger binding of peptide-phage to the PRM
# [1] = target: T1, ARFGEF2 639-829 Sec7 (domain begin …
# Experimental: (§1)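 Phage-displayed random hexadecapeptides (Cys-free, flanked by invariant Gly linkers, fused to the M13 P8 major coat protein) were selected over 5 rounds against GST-fused human PRM domains. Individual clones from rounds 4-5 were tested by phage ELISA, and positive clones binding the target but not GST were sequenced. Values are the ELISA signal ratio of target over background (GST); the background signal is given separately.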
# [2] = target: T2, ARID4A 568-634 Tudor-knot (domain begin …
# Experimental: as §1
# [3] = target: KMT2C 1055-1137 PHD (domain begin residue: 1055, domain end residue: 1137)
# Experimental: as §1
# [4] = target: KMT2C 995-1055 PHD (domain begin residue: 995, domain end residue: 1055)
# Experimental: as §1
# [5] = target: SETD1A 2-220 RRM_1 (domain begin residue: 2, domain end residue: 220), O15047
# SETD1A 2-220 RRM_1 (domain begin residue: 2, domain end residue: 220), O15047, sequence (O15047 whole entry): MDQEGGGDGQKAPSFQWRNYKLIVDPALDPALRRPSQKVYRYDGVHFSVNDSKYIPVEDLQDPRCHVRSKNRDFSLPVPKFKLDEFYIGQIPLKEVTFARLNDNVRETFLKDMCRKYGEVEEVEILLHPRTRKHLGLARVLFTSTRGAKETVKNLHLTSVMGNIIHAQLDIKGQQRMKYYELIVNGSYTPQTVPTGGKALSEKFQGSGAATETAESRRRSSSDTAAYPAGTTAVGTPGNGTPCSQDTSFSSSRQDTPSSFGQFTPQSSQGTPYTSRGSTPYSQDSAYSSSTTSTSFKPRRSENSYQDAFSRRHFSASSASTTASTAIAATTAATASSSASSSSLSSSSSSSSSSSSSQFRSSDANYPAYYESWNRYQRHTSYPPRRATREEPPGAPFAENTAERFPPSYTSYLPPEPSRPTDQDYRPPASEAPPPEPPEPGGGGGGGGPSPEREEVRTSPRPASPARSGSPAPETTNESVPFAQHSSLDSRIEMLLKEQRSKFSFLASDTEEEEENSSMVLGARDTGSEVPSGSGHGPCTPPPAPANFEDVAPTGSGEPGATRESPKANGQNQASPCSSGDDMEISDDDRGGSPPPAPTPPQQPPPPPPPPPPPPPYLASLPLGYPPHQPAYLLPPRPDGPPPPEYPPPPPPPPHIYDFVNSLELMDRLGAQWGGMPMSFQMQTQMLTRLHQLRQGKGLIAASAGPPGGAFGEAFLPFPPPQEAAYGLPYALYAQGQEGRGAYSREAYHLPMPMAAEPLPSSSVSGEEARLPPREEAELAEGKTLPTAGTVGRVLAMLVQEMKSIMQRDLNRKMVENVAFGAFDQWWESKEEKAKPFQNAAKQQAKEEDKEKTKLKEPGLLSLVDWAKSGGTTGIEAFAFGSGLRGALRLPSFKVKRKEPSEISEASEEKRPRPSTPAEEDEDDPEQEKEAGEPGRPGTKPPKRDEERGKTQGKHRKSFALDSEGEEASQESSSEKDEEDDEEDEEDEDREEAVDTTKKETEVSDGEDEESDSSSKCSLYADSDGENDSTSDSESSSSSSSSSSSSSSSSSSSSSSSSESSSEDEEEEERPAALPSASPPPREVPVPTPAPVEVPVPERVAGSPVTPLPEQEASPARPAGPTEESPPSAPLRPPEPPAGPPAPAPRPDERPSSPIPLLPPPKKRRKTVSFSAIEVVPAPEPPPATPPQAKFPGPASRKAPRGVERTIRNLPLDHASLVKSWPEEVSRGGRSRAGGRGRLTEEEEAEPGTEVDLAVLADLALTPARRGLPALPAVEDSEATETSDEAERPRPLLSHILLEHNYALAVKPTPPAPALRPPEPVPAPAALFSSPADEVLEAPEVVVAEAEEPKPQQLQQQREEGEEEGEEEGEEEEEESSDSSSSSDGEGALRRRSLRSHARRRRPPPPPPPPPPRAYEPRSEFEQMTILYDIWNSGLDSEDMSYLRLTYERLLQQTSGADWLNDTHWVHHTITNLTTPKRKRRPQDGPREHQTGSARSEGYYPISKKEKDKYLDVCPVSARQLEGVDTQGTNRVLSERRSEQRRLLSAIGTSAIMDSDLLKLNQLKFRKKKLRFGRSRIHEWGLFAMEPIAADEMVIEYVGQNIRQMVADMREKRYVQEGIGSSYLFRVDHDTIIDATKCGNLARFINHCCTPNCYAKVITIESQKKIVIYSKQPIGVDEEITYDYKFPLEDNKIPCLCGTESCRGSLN
# Experimental: as §1
# [6] = target: T3, TDRD1 261-449 TUDOR (domain begin …
# Experimental: as §1
# [7] = target: T4, TDRKH 290-430 TUDOR+SNase (domain begin …
# Experimental: as §1
# [8] = target: T5, ALDOA 1-364 Glycolytic (domain begin …
# Experimental: as §1
# [9] = target: ARF3 1-181 Arf (domain begin residue: 1, domain end residue: 181), P61204
# ARF3 1-181 Arf (domain begin residue: 1, domain end residue: 181), P61204, sequence (P61204 whole entry): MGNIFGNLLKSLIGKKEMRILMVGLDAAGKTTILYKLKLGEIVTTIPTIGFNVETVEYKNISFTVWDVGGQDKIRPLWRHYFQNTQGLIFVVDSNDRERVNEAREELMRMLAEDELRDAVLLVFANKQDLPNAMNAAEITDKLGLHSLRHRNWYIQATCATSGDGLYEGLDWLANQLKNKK
# Experimental: as §1
binder,measurement,setting,value
B1,phage ELISA signal ratio,[1],24.1
B2,phage ELISA signal ratio,[2],8.9
B3,phage ELISA signal ratio,[2],9.5 ± 0.67
same,phage ELISA signal ratio,[3],6.74
same,phage ELISA signal ratio,[4],5.38
same,phage ELISA signal ratio,[5],12
same,phage ELISA signal ratio,[6],9.16
same,phage ELISA signal ratio,[7],6.85
B4,phage ELISA signal ratio,[2],9.12
B5,phage ELISA signal ratio,[1],16.4
B6,phage ELISA signal ratio,[8],20.2
B7,phage ELISA signal ratio,[8],24.7
B8,phage ELISA signal ratio,[2],5.33 ± 1.7
same,phage ELISA signal ratio,[3],6.76
B9,phage ELISA signal ratio,[9],15.3
B10,phage ELISA signal ratio,[8],23.9
B11,phage ELISA signal ratio,[1],18.2
